Test results as given in PubChem BioAssay AID819 (Columbia University Molecular Screening Center, 2007).
Hit rate of the full screen: of about 94,000 compounds, about 280 (0.3%) were called active. Many of the other results were omitted from the sample, so actives are more common in it than they were. Unmarked numbers belong to inactive results.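 The calls were made as follows: active = activation above 40%, about the mean plus 3 SD, also judged a hit on visual image review; inconclusive = activation above 40% but not a hit on visual review; inactive = activation not above 40% and no visual hit.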

test: enhancers of NFkB p65 translocation in HUVEC – imaging, IL-1B stimulus, high-content imaging, primary screen (AID 819); details: HUVEC IL-1B NFkB p65 nuclear translocation imaging; at 2 µM; active compounds read high;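 also: percent activation is computed from the nuclear over cytoplasmic p65 intensity ratio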

Structure (SMILES)	activation
CCOC(=O)c1c(NC(=O)CSc2nnc(CNc3ccc(C)cc3C)o2)sc(C)c1C	13.4%
CCOC(=O)c1cnc(-c2ccccc2)nc1Oc1ccc(C)cc1	-7.86%
COC(=O)c1cc(OC)c(OC)cc1NC(=O)CSc1ccc(C)cc1	-0.33%
CCOC(=O)c1c(NC(=S)NC(=O)c2ccco2)sc2c1CCCC2	53.7% (active)
O=C(NC1CCCCC1)c1cc([N+](=O)[O-])ccc1N1CCOCC1	-1.25%
CCOC(=O)C1=C(CN2CCc3ccccc32)NC(=O)NC1c1cc(C)ccc1C (stereo not given)	3.45%
O=C(CN1C(=O)NC(Cc2ccccc2)(Cc2ccccc2)C1=O)NCC1CCCCC1	0%
CCN1CCN(Cc2nc3c(c(=O)n(C)c(=O)n3C)n2CC(=O)c2ccccc2)CC1	21.5%
Cc1cccc(N(C(=O)Cc2cccs2)C(C(=O)NC2CCCC2)c2ccsc2)c1 (stereo not given)	-6.52%
Cc1cc(C(=O)OCC(=O)Nc2ccc(F)c(F)c2)c(C)o1	-18.7%
COc1ccc(CCNC(=S)NC(=O)/C=C/c2ccc(C)cc2)cc1OC	-6.74%
O=C(NC1CCc2ccccc21)C12CN(Cc3ccccc3)CC1C(c1cccc([N+](=O)[O-])c1)=NO2 (stereo not given)	-3.33%
CCn1c(COc2ccc(OC)cc2)nnc1SCC(=O)Nc1cc(OC)ccc1OC	4.96%
Cc1cccc(C)c1-n1c(C)cc(/C=C2\C(=O)NN(c3ccccc3)C2=O)c1C	-7.75%
Cn1c2ccccc2n2c(=O)c(=O)n(CC(=O)c3ccc(F)cc3)nc12	47.4% (active)
O=c1c(-c2ccc3c(c2)OCCO3)c(C(F)(F)F)oc2cc(O)cc(O)c12	9.87%
C=CCn1c(Cn2nnc3ccccc32)nnc1SCC(=O)N/N=C/c1cc(Br)cc(OC)c1O	-7.49%
CCC(=O)Nc1ccc2nc(C)n(Cc3ccccc3Cl)c(=O)c2c1	-5.54%
CCCCCCCC(=O)NC(Nc1ccccc1OC)C(Cl)(Cl)Cl (stereo not given)	-6.09%
Cc1nnc(SCC(=O)N/N=C/c2cn(-c3ccccc3)nc2-c2ccc(F)cc2)n1-c1ccccc1	-16.3%

Structure (SMILES)	activation
Cc1ccnc(N2CCC(C(=O)NC3CCCCCC3)CC2)n1	-7.5%
CC(Sc1nnc(Cc2ccc([N+](=O)[O-])cc2)o1)C(N)=O (stereo not given)	0.99%
COc1ccc(OCC(=O)NNC(=O)c2ccc(-c3ccccc3)cc2)cc1	21.4%
COc1cccc(-c2cc(C(=O)N/N=C/c3ccc(OC)c(COC(C)=O)c3)c3ccccc3n2)c1	0.06%
CCOC(=O)C1=C(C)NC(C)=C(C(=O)OCC)C1c1ccccn1	1.56%
COC(=O)c1ccc(OCC(=O)NC(C)(C)C)cc1	-5.58%
CN(CC#CCC(c1ccccc1)c1ccccc1)C(C)(C)C	6.49%
Cc1cc(C)n(-c2c(F)c(F)c(COC(=O)c3ccccc3)c(F)c2F)n1	17.9%
COc1ccc(NC(=O)Cn2c(-c3ccc(OC)cc3)cn(-c3ccc(C)cc3)c2=O)cc1	5.6%
CCn1c(SC)nc(O)c(C(c2ccc(OC)c(O)c2)c2c(O)nc(SC)n(CC)c2=O)c1=O	59.4% (active)
COC(=O)c1cccc(-n2[nH]nnc2=S)c1	-3.54%
O=C(Nc1cc2ccccc2oc1=O)C1CCCCC1	-8.41%
CCN1CCN(Cc2c(O)ccc3c(=O)c(-c4ccc(OC)c(OC)c4)c(C(F)(F)F)oc23)CC1	65.5% (active)
CCCn1nnc(NC(=O)COc2ccc(CC)cc2)n1	6.08%
COC(=O)c1ccccc1OCC(=O)N1CCN(c2ccc(Cl)cc2)CC1	11.5%
COc1ccccc1NC(=O)c1ccc2nc(N3C(=O)CCC3=O)sc2c1	11.6%
Cc1cc2c(cc1C)N(C(=O)CN1C(=O)c3ccccc3C1=O)C(C)(C)c1ssc(=S)c1-2	17.4%
CC(C)c1ccc(NC(=O)CCN2C(=O)c3ccc([N+](=O)[O-])cc3C2=O)cc1	6.09%
COc1ccc(C(=O)Nc2nc(-c3ccc(OC)cc3)c(-c3ccc([N+](=O)[O-])cc3)s2)cc1	1.5%
COc1ccc(-c2[nH]nc(-c3ccccc3)c2-c2nc3ccccc3[nH]2)cc1	-1.89%

Structure (SMILES)	activation
O=C(CN1CCN(S(=O)(=O)c2ccc3ccccc3c2)CC1)NC(=O)NC1CCCCC1	-3.21%
O=C(Cn1cncn1)N/N=C/c1c2ccccc2cc2ccccc12	-10.3%
CCn1c(Cc2cccs2)nnc1SCC(=O)c1ccc(C)cc1	8.94%
Cc1nnc(SCC(=O)NC(=O)NC2CCCC2)n1N	-1.65%
CCN(CC)c1nc(-c2ccccc2)cc(C(F)(F)F)c1C#N	1.7%
CCOC(=O)C1=C(C)NC(C)=C(C(=O)OCC)C1C1=COCCO1	42.7% (active)
Cc1cc(C)cc(OCC(=O)NNC(=O)c2cc3ccccc3oc2=O)c1	-12%
CC(C)c1cc(C(N)=O)c(NC(=O)c2cccc(COc3ccc(Br)cc3)c2)s1	2.73%
COc1ccc(NC(=O)CCN2CCCC2)c(OC)c1	-7.64%
CCN(CC)S(=O)(=O)c1ccc(N2CCOCC2)c(C(=O)O)c1	11.9%
CC1=NC2(CCCc3c2no[n+]3[O-])N(O)C1(C)C (stereo not given)	168% (active)
Cc1sc(NC(=S)NC(=O)c2cccs2)nc1-c1ccc(CC(C)C)cc1	17.4%
O=C(/C=C/c1ccccc1)N/C(=C/c1ccccc1)C(=O)Nc1ccccc1O	-5.06%
CCn1c(SCc2ccc(C)cc2)nnc1-c1nn(-c2ccccc2)ccc1=O	0.15%
CCOC(=O)C1=NNC2(c3ccc(Cl)cc3)C(=O)N(c3cc(C)cc(C)c3)C(=O)C12 (stereo not given)	-2.6%
CN(C)/C=C/C(=O)c1ccccc1F	-2.94%
Cc1ccc(CNC(=O)CCNC(=O)Cn2ccc3ccccc3c2=O)cc1	-10.3%
CC(Oc1ccc(Cl)cc1Cl)C(=O)/C=C/N(C)C (stereo not given)	4.7%
CC(=O)c1ccc(Oc2cc(C)nc(-n3nc(C)cc3C)n2)cc1	-11.2%
O=C(Nc1ccc(Br)c2cccnc12)c1ccc(Cn2cc([N+](=O)[O-])cn2)o1	25.7%
